The results in this text go back to PubChem BioAssay (NCI).

Compounds without any hit were thinned out: in the full panel of roughly 79,000, 15% have a hit. The source made the active and inactive calls. Rule as the data show it: active = growth inhibition above about 70%; inactive = the rest.

A short description of the first assay: NCI Yeast Anticancer Drug Screen. Data for the rad50EPP+ strain (AID 151).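 Also: 0% = growth of vehicle-treated control cultures.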 The conditions noted are these: S. cerevisiae rad50 mutant strain, at 33.0 µM, active compounds read high. The gist of the method: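 Measured: growth inhibition of rad50EPP+ yeast. Reference: vehicle-treated controls. Screen uses strains with defined genetic alterations in DNA damage repair or cell cycle control.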
As for `CS(=O)(=O)SCc1ccc([N+](=O)[O-])cc1`, the growth inhibition was 99% (active).

As to `Cc1csc(=S)n1OC(=O)NC1CCCCC1`, the growth inhibition was 99% (active).

Turning to `CCOc1ccc(NC(=O)C2=C(C)NC(C)=C(C(=O)Nc3ccc(OCC)cc3)C2c2cccc([N+](=O)[O-])c2)cc1`, the growth inhibition was 3% (inactive).

As to `CC(C)(C)N=C(NO)c1ccccc1`, the growth inhibition was 35% (inactive).

In the case of `CCCCC/C(=C(\C#N)C(=O)OCC)c1ccccc1`, the growth inhibition is 26% (inactive).

Consider `O=C(NCCCl)Sc1ccc(Cl)cc1`, for which the growth inhibition was 56% (inactive).

Consider `O=C1Nc2ccc(Br)cc2C1=Nc1ccc2c(c1)OCO2`, for which the growth inhibition was -35% (inactive).

Regarding `CCC(C)OC(=O)Nc1ccc(C)c(NC(=O)OC(C)CC)c1` (stereo not drawn), the growth inhibition is 11% (inactive).

On to `O=C(O)c1cc2ccc(Cl)cc2c(O)c1C1=CCCCC1`, for which the growth inhibition was 13% (inactive).

Regarding `CN(C)Cc1cc(N=Nc2ccc(Cl)cc2)ccc1OC(=O)c1ccccc1`, the growth inhibition was 22% (inactive).

Take `CN1CCN(C(=O)/C=C/C(=O)c2ccccc2)CC1`: the growth inhibition is 50% (inactive).

For `CCCC/C=C/C(C)(C(=O)OCC)C(=O)OCC`, the growth inhibition was 9% (inactive).

For `Cc1nc(-c2cc3cc([N+](=O)[O-])ccc3oc2=O)cs1`, the growth inhibition was 81% (active).

For `Cc1nc2ccccc2nc1NNc1ccccc1`, the growth inhibition is 65% (inactive).

As to `CN(C)[C@@H]1C(=O)C(C(N)=O)=C(O)[C@@]2(O)C(=O)C3=C(O)c4c(O)cccc4C[C@H]3C[C@@H]12`, the growth inhibition was 10% (inactive).

`COc1ccc(NC(=O)CC2SC(=Nc3ccccc3C)NC2=O)c([N+](=O)[O-])c1` (stereo not drawn): the growth inhibition is 28% (inactive).

`COc1cc(O)c2c(c1O)C(=O)c1cc(C)ncc1C2=O`: the growth inhibition was 48% (inactive).

For the compound `CSc1nnc(SC)nn1`, the growth inhibition was 26% (inactive).

Consider `COc1cc(/C=C2\CCC/C(=C\c3ccc(O)c(OC)c3)C2=O)ccc1O`, for which the growth inhibition is 22% (inactive).

For the compound `CN(C)CCNC(=O)c1cccc2cc([N+](=O)[O-])ccc12`, the growth inhibition is 91% (active).

Turning to `CCC(C)(C)c1ccc(Oc2cccc(C(=O)O)c2)cc1`, the growth inhibition was 42% (inactive).

With `CCCCCCSc1ncnc2[nH]ncc12`, the growth inhibition is 22% (inactive).

On to `CC(=O)Nc1ccc(/C=C/[N+](=O)[O-])cc1`, for which the growth inhibition is 72% (active).

As for `CCOC(=O)c1[nH]n(-c2ccccc2)c(=O)c1C=NC(=S)C(N)=S`, the growth inhibition is 30% (inactive).

For `CCCC(O)C1CC(C(C)C)CCC1C` (stereo not drawn), the growth inhibition was 47% (inactive).

Consider `O=[n+]1c2ccccc2n([O-])c2cc(Br)ccc21`, for which the growth inhibition was 99% (active).

On to `CN(C)CCNC(=O)c1cccc2c1Oc1c(cccc1[N+](=O)[O-])O2`, for which the growth inhibition was 26% (inactive).

In the case of `Nc1ncc(-c2ccc(Br)cc2)s1`, the growth inhibition is 93% (active).

As to `Cc1cc2cc3cc(C)c(N)cc3nc2cc1N`, the growth inhibition is 71% (active).

Consider `CC12C(=O)OC(=O)C(c3ccccc31)c1ccccc12`, for which the growth inhibition is 19% (inactive).

Turning to `c1ccc2c(OCC3CO3)cccc2c1` (stereo not drawn), the growth inhibition is 93% (active).

On to `CCOC(=N)c1ccc(O)c(OC)c1`, for which the growth inhibition was -3% (inactive).

As for `Nc1cc(N)c(N=Nc2cccc3c(S(=O)(=O)O)cccc23)cc1N=Nc1cc([N+](=O)[O-])ccc1O`, the growth inhibition was -4% (inactive).

`COC(=O)Oc1cc(Cl)c(Cl)cc1Cl`: the growth inhibition is 2% (inactive).

For `O=C(O)C1CC(c2ccccc2)=NN1c1ccccc1` (stereo not drawn), the growth inhibition is -3% (inactive).

For `COc1cc([C@@H]2c3cc4c(cc3[C@@H](Nc3ccc(NC(=O)c5cc([N+](=O)[O-])cn5C)cc3)[C@H]3COC(=O)[C@H]23)OCO4)cc(OC)c1O`, the growth inhibition is 14% (inactive).

As to `O=C(O)c1ccccc1/C=N/N=C1c2ccccc2-c2ccccc21`, the growth inhibition is 9% (inactive).

As for `O=C1CC(=O)c2ccccc21`, the growth inhibition was 18% (inactive).

In the case of `Nc1ncnc2c1ncn2C1OC(CO)CC1O` (stereo not drawn), the growth inhibition was -25% (inactive).

The same assay, now with this note: S. cerevisiae rad50 mutant strain, at 100.0 µM, active compounds read high.
With `CS(=O)(=O)SCc1ccc([N+](=O)[O-])cc1`, the growth inhibition is 97% (active).

For `Cc1csc(=S)n1OC(=O)NC1CCCCC1`, the growth inhibition was 99% (active).

Regarding `CCOc1ccc(NC(=O)C2=C(C)NC(C)=C(C(=O)Nc3ccc(OCC)cc3)C2c2cccc([N+](=O)[O-])c2)cc1`, the growth inhibition is -4% (inactive).

Turning to `CC(C)(C)N=C(NO)c1ccccc1`, the growth inhibition was 63% (inactive).

On to `CCCCC/C(=C(\C#N)C(=O)OCC)c1ccccc1`, for which the growth inhibition was 78% (active).

`O=C(NCCCl)Sc1ccc(Cl)cc1`: the growth inhibition was 90% (active).

As for `O=C1Nc2ccc(Br)cc2C1=Nc1ccc2c(c1)OCO2`, the growth inhibition was -48% (inactive).

On to `CCC(C)OC(=O)Nc1ccc(C)c(NC(=O)OC(C)CC)c1` (stereo not drawn), for which the growth inhibition was 74% (active).

On to `O=C(O)c1cc2ccc(Cl)cc2c(O)c1C1=CCCCC1`, for which the growth inhibition is 33% (inactive).

`CN(C)Cc1cc(N=Nc2ccc(Cl)cc2)ccc1OC(=O)c1ccccc1`: the growth inhibition was 41% (inactive).

With `CN1CCN(C(=O)/C=C/C(=O)c2ccccc2)CC1`, the growth inhibition is 66% (inactive).

Consider `CCCC/C=C/C(C)(C(=O)OCC)C(=O)OCC`, for which the growth inhibition was 16% (inactive).

With `Cc1nc(-c2cc3cc([N+](=O)[O-])ccc3oc2=O)cs1`, the growth inhibition is 99% (active).

Turning to `Cc1nc2ccccc2nc1NNc1ccccc1`, the growth inhibition is 84% (active).

Take `CN(C)[C@@H]1C(=O)C(C(N)=O)=C(O)[C@@]2(O)C(=O)C3=C(O)c4c(O)cccc4C[C@H]3C[C@@H]12`: the growth inhibition was 9% (inactive).

On to `COc1ccc(NC(=O)CC2SC(=Nc3ccccc3C)NC2=O)c([N+](=O)[O-])c1` (stereo not drawn), for which the growth inhibition was 80% (active).

`COc1cc(O)c2c(c1O)C(=O)c1cc(C)ncc1C2=O`: the growth inhibition is 52% (inactive).

With `CSc1nnc(SC)nn1`, the growth inhibition was 98% (active).

Regarding `COc1cc(/C=C2\CCC/C(=C\c3ccc(O)c(OC)c3)C2=O)ccc1O`, the growth inhibition is 15% (inactive).

In the case of `CN(C)CCNC(=O)c1cccc2cc([N+](=O)[O-])ccc12`, the growth inhibition was 95% (active).

As to `CCC(C)(C)c1ccc(Oc2cccc(C(=O)O)c2)cc1`, the growth inhibition was 56% (inactive).

`CCCCCCSc1ncnc2[nH]ncc12`: the growth inhibition was 12% (inactive).

In the case of `CC(=O)Nc1ccc(/C=C/[N+](=O)[O-])cc1`, the growth inhibition was 82% (active).

On to `CCOC(=O)c1[nH]n(-c2ccccc2)c(=O)c1C=NC(=S)C(N)=S`, for which the growth inhibition was 69% (inactive).

With `CCCC(O)C1CC(C(C)C)CCC1C` (stereo not drawn), the growth inhibition was 98% (active).

Regarding `O=[n+]1c2ccccc2n([O-])c2cc(Br)ccc21`, the growth inhibition was 97% (active).

`CN(C)CCNC(=O)c1cccc2c1Oc1c(cccc1[N+](=O)[O-])O2`: the growth inhibition was 68% (inactive).

Consider `Nc1ncc(-c2ccc(Br)cc2)s1`, for which the growth inhibition is 97% (active).

On to `Cc1cc2cc3cc(C)c(N)cc3nc2cc1N`, for which the growth inhibition is 84% (active).

With `CC12C(=O)OC(=O)C(c3ccccc31)c1ccccc12`, the growth inhibition was 9% (inactive).

Consider `c1ccc2c(OCC3CO3)cccc2c1` (stereo not drawn), for which the growth inhibition was 96% (active).

Take `CCOC(=N)c1ccc(O)c(OC)c1`: the growth inhibition was 1% (inactive).

Take `Nc1cc(N)c(N=Nc2cccc3c(S(=O)(=O)O)cccc23)cc1N=Nc1cc([N+](=O)[O-])ccc1O`: the growth inhibition is 38% (inactive).

Regarding `COC(=O)Oc1cc(Cl)c(Cl)cc1Cl`, the growth inhibition was 1% (inactive).

For the compound `O=C(O)C1CC(c2ccccc2)=NN1c1ccccc1` (stereo not drawn), the growth inhibition is 51% (inactive).

Take `COc1cc([C@@H]2c3cc4c(cc3[C@@H](Nc3ccc(NC(=O)c5cc([N+](=O)[O-])cn5C)cc3)[C@H]3COC(=O)[C@H]23)OCO4)cc(OC)c1O`: the growth inhibition is 22% (inactive).

On to `O=C(O)c1ccccc1/C=N/N=C1c2ccccc2-c2ccccc21`, for which the growth inhibition is 15% (inactive).

For the compound `O=C1CC(=O)c2ccccc21`, the growth inhibition was 55% (inactive).

As for `Nc1ncnc2c1ncn2C1OC(CO)CC1O` (stereo not drawn), the growth inhibition was 0% (inactive).
